In the library only some 7.4% were active in any assay of this set; here they are far more common.
NPR1 antag: blocks ANP-stimulated signaling of human Npr1 receptor. HEK293 hNpr1 GloSensor cGMP, ANP-stimulated luminescence. Potency, µM (doses to about 46.3 µM), most hits filed as inhibitors. 1.6% of 76,000 active. AID 1347048; calls by dose curve; further: nearly all actives have a fitted effect of over 60% in size
Target sequence (P16066 whole entry, looked up): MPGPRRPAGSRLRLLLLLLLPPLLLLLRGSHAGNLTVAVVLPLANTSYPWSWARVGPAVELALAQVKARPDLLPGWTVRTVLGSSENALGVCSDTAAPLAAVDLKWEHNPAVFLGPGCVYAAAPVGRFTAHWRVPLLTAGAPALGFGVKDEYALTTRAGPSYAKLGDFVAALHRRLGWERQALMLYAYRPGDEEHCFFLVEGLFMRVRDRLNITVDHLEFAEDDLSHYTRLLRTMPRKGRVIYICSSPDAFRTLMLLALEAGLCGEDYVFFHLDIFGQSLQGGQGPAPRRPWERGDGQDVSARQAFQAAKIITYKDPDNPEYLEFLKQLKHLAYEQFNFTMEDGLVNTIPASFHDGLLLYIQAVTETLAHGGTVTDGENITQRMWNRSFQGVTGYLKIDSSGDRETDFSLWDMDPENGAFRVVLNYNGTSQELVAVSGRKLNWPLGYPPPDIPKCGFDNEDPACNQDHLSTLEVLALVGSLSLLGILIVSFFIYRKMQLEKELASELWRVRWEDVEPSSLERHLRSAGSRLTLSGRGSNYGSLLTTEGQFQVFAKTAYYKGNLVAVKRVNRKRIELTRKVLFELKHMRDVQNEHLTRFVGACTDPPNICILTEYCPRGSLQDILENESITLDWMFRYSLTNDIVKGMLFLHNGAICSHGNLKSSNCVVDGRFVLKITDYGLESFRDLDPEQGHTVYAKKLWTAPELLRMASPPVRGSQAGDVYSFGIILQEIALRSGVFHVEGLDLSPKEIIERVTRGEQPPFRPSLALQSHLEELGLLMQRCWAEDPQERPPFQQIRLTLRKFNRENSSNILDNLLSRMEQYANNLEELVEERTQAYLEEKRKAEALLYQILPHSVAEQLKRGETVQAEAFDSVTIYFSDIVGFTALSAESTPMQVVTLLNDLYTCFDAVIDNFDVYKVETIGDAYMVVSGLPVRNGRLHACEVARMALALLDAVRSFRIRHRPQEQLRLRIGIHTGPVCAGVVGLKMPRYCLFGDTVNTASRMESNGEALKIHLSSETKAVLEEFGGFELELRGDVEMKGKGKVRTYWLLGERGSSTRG
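HEK293 cells stably expressing human Npr1 and cGMP GloSensor pGS-40F, loaded 2 h with 2% GloSensor reagent, given compound 30 min at room temperature. Luminescence read before and 20 min after 0.1 nM hNppA.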
HEK cytotox: kills HEK 293 cells; HEK 293 viability, ATP luminescence (CellTiter-Glo), 48-72 h; Potency, µM (doses to about 115 µM), usual class: inhibitors; 6.6% of 94,000 active; AID 1345083; further: nearly all actives have a fitted effect of over 60% in size
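HEK 293 cells seeded at 250 cells/well were exposed to compound for 48 or 72 hr at 37 degree Celsius. Viability taken as ATP content by CellTiter-Glo luminescence.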
FLuc inh: blocks purified firefly luciferase enzyme activity. P08659. purified P. pyralis luciferase, luminescence, biochemical. Potency, µM (titrated, usually from 115 µM), most hits filed as inhibitors. 2.5% of 76,000 active. AID 1347043; further: nearly all actives have a fitted effect of over 65% in size
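Biochemical qHTS: compound (6-point titration) added to 10uM D-luciferin plus 10uM ATP in Tris acetate pH 7.5 buffer with Mg, Tween-20 and BSA, then purified enzyme at 10nM; light output imaged.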
NIH3T3 tox: cytotoxic compounds in NIH 3T3 cells; NIH 3T3 viability, CellTiter-Glo ATP luminescence, 48-72 h; Potency, µM (highest dose often 96.7 µM), hits mostly inhibitors; 4.3% of 94,000 active; AID 1345082; further: nearly all actives have a fitted effect of over 55% in size
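NIH 3T3 cells at 400 cells/well received 23 nL of compound by pintool and were incubated 48 or 72 h at 37 °C. Viability was read as ATP-coupled CellTiter-Glo luminescence.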
HEK293 viab: reduces viability of HEK-293 SNCA reporter cells; HEK-293-SNCA-luc viability, GF-AFC fluorescence, 24 h; Potency, µM (highest dose often 57.1 µM), usual class: cytotoxic; 0.12% of 150,000 active; further: nearly all actives have a fitted effect of over 30% in size
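Cytotoxicity counterscreen: after 24 h compound treatment of genome-edited SNCA-luciferase HEK-293 cells, live-cell protease substrate GF-AFC read by fluorescence after 30 min; activity scaled between DMSO (0%) and medium-only (-100%), curves Hill-fitted.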
SNCA expr inhib: reduces expression of the alpha-synuclein gene | HEK-293 SNCA-luciferase knock-in, luminescence, 24 h | 0.17% of 140,000 active | Potency, µM (highest dose often 57.2 µM), hits mostly inhibitors | AID 1671194; further: nearly all actives have a fitted effect of over 45% in size
Large screens that a line does not name were inactive. Unless noted, the call rests on the fitted dose curve; in most records, active means well fitted curve in the direction sought with a large enough effect; inconclusive means small, poorly fitted or top-dose-only effect, or another doubt; inactive means no such curve, though single readings can be large; an effect the other way counts as inactive or inconclusive.

COc1ccccc1Nc1ccnc(N2CCC(C(=O)NCC3CC3)CC2)n1	HEK cytotox inconclusive, NIH3T3 tox inconclusive (no result: NPR1 antag, FLuc inh)
COc1ccccc1-c1cccc(C(=O)N2CCC[C@H]2C(=O)NCCCc2ccccc2)c1	HEK cytotox inconclusive, NIH3T3 tox inconclusive (no result: NPR1 antag, FLuc inh)
Cc1ccncc1-c1c(C)nn2c1N(Cc1cccc(O)c1)CCC2	HEK cytotox inconclusive, NIH3T3 tox inconclusive
COc1ccc(-c2cc3c(ccn3C(C)C)c(C(=O)NCc3c(C)cc(C)[nH]c3=O)n2)cc1	HEK cytotox inconclusive, NIH3T3 tox inconclusive
O=C(NCc1ccc(F)cc1)c1nc2sccn2c1-c1ccc(F)cc1	HEK cytotox inconclusive, NIH3T3 tox inconclusive (no result: NPR1 antag, FLuc inh)
CC1CCc2onc(C(=O)N3CCN(c4cccc(Cl)c4)CC3)c2C1 (stereo not given)	none (no result: NPR1 antag, HEK cytotox, FLuc inh, NIH3T3 tox)
O=C1CCN(C(=O)c2ccco2)CCCC(c2nc(-c3ccccc3)no2)CCN1 (stereo not given)	FLuc inh 28.2µM
O=C1NC(=NC2CCCC2)C2(CCN(Cc3cccnc3)CC2)N1c1cc(F)cc(F)c1	NIH3T3 tox 32µM (no result: NPR1 antag, FLuc inh)
c1cncc(Nc2cc3c(cn2)CN(Cc2c[nH]c4ccccc24)CCN3)c1	HEK cytotox 112µM, FLuc inh inconclusive, NIH3T3 tox inconclusive, HEK293 viab inconclusive, SNCA expr inhib inconclusive
COc1ccc(-c2ccccc2C(=O)NCC(F)(F)F)nn1	none (no result: NPR1 antag, FLuc inh, HEK293 viab, SNCA expr inhib)
COc1cccc(C(=O)Nc2cc(C3CCCC3)nn2C)c1	HEK cytotox inconclusive, NIH3T3 tox inconclusive (no result: NPR1 antag, FLuc inh)
O=C(NC1CCN(Cc2cccc(-c3cccs3)c2)CC1)c1ccc(Cl)cc1	HEK cytotox inconclusive, SNCA expr inhib inconclusive (no result: NPR1 antag, FLuc inh)
Cn1cc(CN2C[C@@H](F)[C@@H](OCc3nc4ccccc4n3C)C2)c2ccccc21	NPR1 antag inconclusive, HEK cytotox inconclusive, NIH3T3 tox inconclusive
CO[C@H]1C(=O)N(C(C)C)[C@H]1C1CCN(Cc2cn[nH]c2-c2ccccc2)CC1	none (no result: NPR1 antag, FLuc inh)
O=c1c2nc(-c3ccccc3)ccc2ncn1-c1ccc(F)cc1F	HEK cytotox inconclusive, NIH3T3 tox 28µM
COc1ccc(-n2c(=O)c(C(=O)NCc3ccc(F)cc3)nc3cccnc32)cc1	HEK cytotox inconclusive, NIH3T3 tox inconclusive (no result: NPR1 antag, FLuc inh)
CSc1ccc(C(=O)N2CC(=O)NCC(C)(C)C2)cc1	NIH3T3 tox inconclusive (no result: NPR1 antag, FLuc inh, HEK293 viab, SNCA expr inhib)
Cc1ccc(-c2cn3c(n2)CO[C@@H](CNC2CCCC2)C3)cc1	HEK cytotox 100µM, FLuc inh 63µM, NIH3T3 tox 100µM
O=C(c1ccc2[nH]ccc2c1)N1CCC2(CC1)Nc1ccccc1NC2=O	HEK cytotox 39.8µM
COc1ccc(CCC(=O)N2CCCC(c3nc(-c4ccccc4)no3)CCNC(=O)CC2)cc1 (stereo not given)	HEK cytotox 89.1µM, NIH3T3 tox inconclusive
C[S+](=O)([O-])c1ccc(-c2cc3c(cn2)CN(Cc2ccccc2)CCN3)cc1	HEK cytotox inconclusive, FLuc inh inconclusive, NIH3T3 tox inconclusive
CCN1c2cc(C(=O)Nc3ccc(OC)c(Cl)c3)ccc2C(=O)N2CCCCC21 (stereo not given)	HEK cytotox 35µM, NIH3T3 tox 22µM, SNCA expr inhib inconclusive
Cc1noc(C)c1-c1cc(-c2cccc(F)c2)cn2cncc12	HEK cytotox inconclusive, NIH3T3 tox 44.7µM
Cc1nn2c(c1-c1ccccc1OCc1ccccc1)N(C(=O)C1CCC1)CCC2	HEK cytotox 40µM, NIH3T3 tox inconclusive, HEK293 viab inconclusive, SNCA expr inhib inconclusive
CC(C(=O)N1Cc2c(C(=O)NC3CC3)nn(C)c2C1)c1ccccc1 (stereo not given)	none (no result: NPR1 antag, FLuc inh)
COc1ccc(Nc2ccnc(N3CCC(N[S+](=O)([O-])c4cccs4)CC3)n2)cc1	HEK cytotox 25µM, NIH3T3 tox 35µM, HEK293 viab inconclusive (no result: NPR1 antag, FLuc inh)
Cc1nn2c(c1-c1ccccc1OCc1ccccc1)N(Cc1cccc(O)c1)CCC2	NPR1 antag inconclusive, HEK cytotox 28µM, NIH3T3 tox 25µM, SNCA expr inhib inconclusive
Cc1ccc(CN2CCCC(c3nc(-c4cccnc4)no3)CCNC(=O)CC2)s1 (stereo not given)	HEK cytotox 89.1µM, NIH3T3 tox inconclusive
CCc1ccc(NC(=O)c2ccc(Cn3ccn4nc5c(c4c3=O)CCCC5)cc2)cc1	HEK cytotox 20µM, FLuc inh inconclusive, NIH3T3 tox inconclusive
C[S+](=O)([O-])NC1=N[C@@]23CO[C@H](c4ccccc4)C[C@@H]2CC(=O)[C@H]3S1	NIH3T3 tox inconclusive (no result: NPR1 antag, FLuc inh, HEK293 viab, SNCA expr inhib)
COc1ccnc(-c2nnc3ccc(NC4CCOCC4)nn23)c1	NIH3T3 tox 79µM
COc1cccc(-c2c(C(=O)NCCCc3ccccc3)nc3sccn23)c1	HEK cytotox inconclusive, NIH3T3 tox inconclusive, SNCA expr inhib inconclusive (no result: NPR1 antag, FLuc inh)
OC1CCC(NCc2ccc(-c3cnc4c(OCc5ccccc5)nccn34)cc2)CC1 (stereo not given)	HEK cytotox 50.1µM, NIH3T3 tox 22.4µM
COc1ccc(CN2CCC(N3Cc4cccn4C3=O)CC2)cc1	HEK cytotox inconclusive (no result: NPR1 antag, FLuc inh)
CCN1C[C@H]2COc3ccccc3[C@H]2N(C(=O)c2ccc(F)cc2)CCC1=O	NIH3T3 tox inconclusive (no result: NPR1 antag, FLuc inh, HEK293 viab, SNCA expr inhib)
COc1ccc(F)cc1-c1ccc(CN2CCCCC2C(=O)NC(C)CCc2ccccc2)cc1 (stereo not given)	HEK cytotox 25.1µM, NIH3T3 tox inconclusive (no result: NPR1 antag, FLuc inh, HEK293 viab, SNCA expr inhib)
O=C(NCc1ccccc1Cl)c1ccc2oc(-c3ccccn3)nc2c1	HEK cytotox inconclusive (no result: NPR1 antag, FLuc inh)
CC(C)CCN1CCc2nc(C(=O)Nc3ccc(Cl)cc3)oc2CC1	NPR1 antag inconclusive, HEK cytotox inconclusive, FLuc inh inconclusive, NIH3T3 tox inconclusive
COc1cc(-c2onc(C)c2C(=O)NCCC(c2ccccc2)c2ccccc2)cc(OC)c1OC	HEK cytotox 35µM, NIH3T3 tox inconclusive
COc1ccc(F)c(F)c1C(=O)c1cnc(NC2CCN(S(C)(=O)=O)CC2)nc1N	HEK293 viab inconclusive, SNCA expr inhib 13.6µM (no result: NPR1 antag, HEK cytotox, FLuc inh, NIH3T3 tox)
c1ccc(-c2nnc([C@H]3CCN(Cc4ccco4)C3)o2)cc1	HEK cytotox inconclusive, FLuc inh 50µM
Cn1ccnc1CNC[C@H]1Cn2c(-c3ccc(Cl)cc3)cnc2CO1	NIH3T3 tox inconclusive
CCCNC(=O)[C@@H]1Cc2cn(Cc3ccccn3)c3cccc(c23)[C@H](CC(C)C)N1	HEK cytotox inconclusive, NIH3T3 tox inconclusive, HEK293 viab inconclusive, SNCA expr inhib inconclusive
Cc1noc(C)c1-c1cc(-c2ccc(CO)cc2)cn2cncc12	HEK cytotox inconclusive, NIH3T3 tox inconclusive
CC(C)(C)NC(=O)N1CCCC1c1nc(CCOCC2CC2)no1 (stereo not given)	none (no result: NPR1 antag, FLuc inh)
Cc1nnc(-c2cc(-c3cccc(CO)c3)ccn2)n1Cc1cccnc1	NIH3T3 tox inconclusive
Clc1ccc(CNC[C@H]2Cn3c(-c4cccc(Cl)c4)cnc3CO2)cc1	NPR1 antag inconclusive, HEK cytotox 63µM, NIH3T3 tox 45µM, HEK293 viab inconclusive, SNCA expr inhib inconclusive
O=C(Nc1ccc(Oc2cccnc2)cc1)C1CCN(CCCc2ccccc2)CC1	HEK cytotox 25µM, NIH3T3 tox inconclusive
O=C(CCn1ccc(=O)[nH]c1=O)NC1CCCN(CCCc2ccccc2)C1 (stereo not given)	none
O=C(C1CCN([S+](=O)([O-])c2cccc(C(F)(F)F)c2)CC1)N1CCC(N2Cc3ccccc3C2=O)CC1	HEK cytotox inconclusive, NIH3T3 tox inconclusive (no result: NPR1 antag, FLuc inh)
